DT40 TDP1 CPT: DT40-hTDP1 cell growth loss with CPT. chicken DT40 Tdp1-/-;hTDP1 cells + 20 nM CPT, ATP luminescence, 48 h. Potency, µM (series often up to 46.2 µM), for the others: at the highest dose activity change, negative = growth inhibition, actives largely listed as inhibitors. 12% of 420,000 active; further: potency means the concentration at half of the fitted maximal effect; nearly all actives have a fitted effect of over 55% in size
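Chicken DT40 Tdp1-/- cells stably complemented with human TDP1 were seeded at 400 cells/well in medium containing 20 nM camptothecin, exposed to pin-transferred compounds, and grown at 37 °C for at least 48 hr. Viability was read as ATP luminescence.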
HT1080NT lethal: kills 2HG-producing HT-1080-NT fibrosarcoma cells | 1.6% of 360,000 active | AID 686970 | HT-1080-NT fibrosarcoma viability, CellTiter-Glo ATP luminescence, 48 h | Potency, µM (highest dose often 46.1 µM), without a hit: at the top dose activity, negative = less viability, usual class: cytotoxic;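 further: NT is the 2HG producing partner of a matched IDH1 knockdown line; potency means the concentration at half of the fitted maximal effect; 0% = DMSO-treated cells and -100% = media-only wells without cells; nearly all actives have a fitted effect of over 55% in size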
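HT-1080-NT; 750 cells/well; 5% FBS RPMI; 48 h compound, 37 degrees C; CellTiter-Glo luminescence; curve fitting and curve-class assignment.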
ALOX12 inh: ALOX12 (human) lipoxygenase inhibition; P18054; purified 12hLO, xylenol orange hydroperoxide absorbance; Potency, µM (series often up to 108 µM), for the others: top-dose activity change, negative = inhibition, hits mostly inhibitors; 1.1% of 580,000 active; further: potency means the concentration at half of the fitted maximal effect
Target sequence (P18054 whole entry, looked up): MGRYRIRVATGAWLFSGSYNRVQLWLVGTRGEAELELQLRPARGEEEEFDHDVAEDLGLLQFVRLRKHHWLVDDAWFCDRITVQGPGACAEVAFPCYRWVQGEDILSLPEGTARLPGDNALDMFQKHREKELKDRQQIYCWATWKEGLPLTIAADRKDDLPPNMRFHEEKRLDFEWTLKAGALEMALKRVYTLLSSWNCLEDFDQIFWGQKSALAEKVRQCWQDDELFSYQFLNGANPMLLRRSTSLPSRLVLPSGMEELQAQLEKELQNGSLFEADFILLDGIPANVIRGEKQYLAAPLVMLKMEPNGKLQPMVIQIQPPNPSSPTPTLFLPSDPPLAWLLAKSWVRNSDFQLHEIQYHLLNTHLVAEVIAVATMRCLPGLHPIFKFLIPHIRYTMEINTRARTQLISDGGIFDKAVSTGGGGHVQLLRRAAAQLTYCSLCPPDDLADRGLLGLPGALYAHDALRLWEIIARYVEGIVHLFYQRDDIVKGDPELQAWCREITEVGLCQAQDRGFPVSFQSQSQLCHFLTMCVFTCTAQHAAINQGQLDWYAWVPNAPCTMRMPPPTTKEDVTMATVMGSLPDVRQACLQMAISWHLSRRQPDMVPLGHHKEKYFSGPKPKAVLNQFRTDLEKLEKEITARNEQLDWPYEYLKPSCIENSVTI
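Hydroperoxide product was detected by ferrous iron/xylenol orange as the 573 to 405 nm absorbance ratio. Arachidonic acid at 40 uM (final) was turned over for 30 min at room temperature by 150 nM human 12hLO, pH 7.0 Hepes buffer, after 15 min compound preincubation.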
TDP1 cell noCPT: qHTS for Inhibitors of human tyrosyl-DNA phosphodiesterase 1 (TDP1): qHTS in cells in absence of CPT. Potency, µM (top dose mostly 46.2 µM), for the others: top-dose activity change, negative = growth inhibition, usual class: inhibitors. AID 686978, 2013. DT40 Tdp1-/- hTDP1 cells, no CPT, ATP luminescence, 48 h. 15% of 420,000 active; further: potency means the concentration at half of the fitted maximal effect; nearly all actives have a fitted effect of over 55% in size
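DT40 Tdp1-/-;hTDP1 cells, no CPT (DMSO vehicle only), 400 cells/well; compounds pin-transferred; ≥48 hr, 37 °C; CellTiter-Glo 30 min RT dark, luminescence read.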
HT1080 IDH1KD tx: toxicity to HT-1080 IDH1 knockdown cells (counter line) | Potency, µM (highest dose often 46.1 µM), for inactives: at the top dose activity, negative = toxicity, hits mostly cytotoxic | 2% of 360,000 active | HT-1080 IDH1 knockdown viability, ATP luminescence, 48 h;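 further: potency means the concentration at half of the fitted maximal effect; 0% = DMSO wells and -100% = cell-free medium wells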
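Cytotoxicity counter-line: IDH1KD HT-1080, 48 h, CellTiter-Glo. Curves classed by r2, magnitude and activity.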
IL1B secr inh: inhibitors of inflammasome signaling (IL-1 beta secretion) | 4.7% of 360,000 active | THP-1 LPS/ATP IL-1B secretion, AlphaLISA, 16 h; active compounds read low | activity change, % at 57.5 µM | AID 743279; in the data active means activity change below about -50%; inconclusive means mostly about -30% to -49%
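Secreted IL-1B measured by AlphaLISA bead assay after 16 h compound exposure of THP-1 cells; compounds (final up to 57.5 uM) added 1 h before LPS (250 ng/mL) and ATP (1.25 mM) stimulation; lower signal means less secretion.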
An asterisk follows results filed as active; ? = inconclusive; . = not tested or not shown. Only a selection was taken, and hits are over-represented in it overall. Unless noted, the call rests on the fitted dose curve; in most records, active means well fitted curve in the direction sought with a large enough effect; inconclusive means small, poorly fitted or top-dose-only effect, or another doubt; inactive means no such curve, though single readings can be large; an effect the other way counts as inactive or inconclusive. Unless noted, on the % scale 0 is the no-effect control and ±100 the full control effect.

SMILES | DT40 TDP1 CPT | HT1080NT lethal | ALOX12 inh | TDP1 cell noCPT | HT1080 IDH1KD tx | IL1B secr inh
O=C1CCCN1c1ccc(S(=O)(=O)Oc2ccc(Cl)cc2)cc1[N+](=O)[O-] | 21µM* | -15% | 9% | 21µM* | -15% | -6
CCc1ccc(C(=O)COC(=O)c2ccc(C(=O)c3ccccc3)cc2)cc1 | . | . | 12% | . | . | .
CCOC(=O)N1CCN(C(=O)c2ccc3nc(N4CCC(C)CC4)sc3c2)CC1 | ? | -13% | 0% | ? | -18% | ?
O=C(NCc1ccc(OC(F)(F)F)cc1)c1cccc2c1C(=O)c1ccc(N3CCCCC3)cc1S2(=O)=O | -6% | 0% | -4% | -14% | 3% | 3
COC(=O)C1=CN(c2ccc(C(C)(C)C)cc2)C(N)=C(C#N)C1c1cccc2ccccc12 (configuration not stated) | 15µM* | ? | ? | 13µM* | ? | 7
COc1ccc(CCNC(=O)c2cc(C3CC3)nc3c2cnn3C(C)C)cc1 | ? | -12% | -27% | 18µM* | -7% | -27
CC(/C=C/c1ccccc1)=N/O | 4% | 10% | -15% | 0% | 5% | -19
CCCc1nc(SCC(=O)Nc2cc(C)on2)c2c(=O)n(C)c(=O)n(C)c2n1 | ? | 9% | 30% | ? | 2% | 22
COc1ccc(C[C@@H]2CN3C(=NC[C@@H]3C)N2C[C@H](C)NC(=O)c2ccc(C)c(Br)c2)cc1 | 18µM* | -27% | -21% | 15µM* | 0% | -17
COc1ccc(C(C)(O)c2nc(-c3cncnc3)cs2)cc1 (configuration not stated) | -13% | 15% | -11% | -19% | 2% | 42
CCc1noc(-c2cccn3c(CNC(=O)c4ccccc4Cl)nnc23)n1 | . | . | 58% | . | . | .
CCn1ncc(Cl)c1C(=O)NC(=S)Nc1c(C)cc(C)cc1[N+](=O)[O-] | ? | -4% | -11% | 23µM* | 2% | -20
COCC(C)NS(=O)(=O)c1c(C)cc(C)cc1C (configuration not stated) | . | . | 38% | . | . | .
Nc1nc(Sc2ccc([N+](=O)[O-])cc2[N+](=O)[O-])n[nH]1 | ? | -20% | -12% | ? | -17% | -1
Oc1cnc2ccccc2c1CN1CCOCC1 | ? | -1% | -23% | -27% | -6% | 46
Cc1ccc(S(=O)(=O)Nc2nc3ccccc3nc2Nc2ccccc2)cc1C | . | . | 9% | . | . | .
Cc1ccc2cc3c(NC(=O)c4ccco4)nn(C)c3nc2c1 | -31% | -11% | 14% | ? | -14% | -1
NS(=O)(=O)c1cccc(NC(=O)COC(=O)Cn2cnc3ccccc32)c1 | 1% | 12% | 0% | 18% | ? | 15
O=C(N/N=C/c1ccccc1Cl)c1ccc(F)cc1 | 7% | 8% | 15% | -1% | 14% | -13
COc1ccc(-c2csc(C(NC(C)=O)c3ccc(F)c(F)c3)n2)cn1 (configuration not stated) | 23µM* | 8% | 3% | ? | -9% | -12
COc1ccc(C2CC(=O)C3=C(C2)NC(C)=C(C#N)C3c2ccc(N(C)C)cc2)cc1 (configuration not stated) | 8% | -1% | -17% | -22% | -11% | -66*
O=[N+]([O-])c1ccc(C2Nc3cccc4cccc(c34)N2)cc1 | -16% | 2% | 40µM* | -23% | 3% | -1
Cc1ccccc1-n1c(SCc2csc(Nc3ccccc3)n2)nnc1-c1cccnc1 | 12µM* | 0% | -13% | 13µM* | -11% | -23
Oc1c(N=NC(=S)Nc2ccccc2F)c2ccccc2n1Cc1ccccc1F | 16µM* | 4% | -9% | 7.3µM* | -13% | 0
Cc1cc(C)c(S(=O)(=O)Oc2ccccc2[N+](=O)[O-])c(C)c1 | 21µM* | ? | 9% | 18µM* | ? | -4
SMILES | DT40 TDP1 CPT | HT1080NT lethal | ALOX12 inh | TDP1 cell noCPT | HT1080 IDH1KD tx | IL1B secr inh
O=S(=O)(N(Cc1ccccc1)[C@H](CO)Cc1ccccc1)N(Cc1ccccc1)[C@H](CO)Cc1ccccc1 | ? | -5% | 5% | ? | -4% | 3
CC(=O)Nc1cccc(NC(=O)C(=O)NCC(c2ccco2)N2CCc3ccccc3C2)c1 (configuration not stated) | 16µM* | -2% | -17% | 23µM* | -14% | 11
CN(C)c1nc(Nc2ccc(F)cc2)nc(Oc2ccc(F)cc2)n1 | ? | -16% | -3% | ? | -17% | 11
Cc1ccc(Nc2c(-c3cccnc3)nc3ccc(Br)cn23)cc1 | ? | 0% | -15% | ? | 8% | 3
COc1ccc(S(=O)(=O)N2CCCC(C(=O)N3CCCC3)C2)cc1OC (configuration not stated) | -10% | -2% | -50% | -19% | 2% | 4
Cn1nc([N+](=O)[O-])nc1Sc1nnc(-c2ccccc2)o1 | 5.2µM* | ? | -3% | 4.6µM* | ? | -96*
CC(C)C(=O)N1CCC2(CC1)OCC(C(=O)NCc1ccc(F)cc1)N2C(=O)c1ccccc1 (configuration not stated) | . | . | 27% | . | . | .
CCc1ccc(NC(=O)C2CCCN2S(=O)(=O)c2ccc3c(c2)CCCC(=O)N3)cc1 (configuration not stated) | 16µM* | . | -20% | 18µM* | . | .
CCCOc1ccc(-c2nc3c(c(=O)[nH]c(=O)n3Cc3ccccc3)n2CCO)cc1OCC | ? | -21% | 0% | 16µM* | -1% | 1
Cc1[nH]n(C(N)=S)c(=O)c1N=Nc1ccc2ccccc2c1 | ? | -2% | ? | ? | -7% | 22
CCCCSc1nc2c(c(=O)[nH]c(=O)n2C)n1CCOC | . | . | 6% | . | . | .
CCOC(=O)C(NC(=O)/C=C/c1ccc(C)cc1Br)C(=O)OCC | . | . | 2% | . | . | .
CCCC(=O)Nc1nn2c(CC(C)C)nnc2s1 | . | . | 25µM* | . | . | .

From PubChem BioAssay
